For 26 compounds, Potency results are on record in PubChem BioAssay (NCATS).

Records with an inconclusive call do not appear. Calls of active or inactive are those of the source. Unless noted, the call rests on the fitted dose curve; in most records, active means well fitted curve in the direction sought with a large enough effect; inconclusive means small, poorly fitted or top-dose-only effect, or another doubt; inactive means no such curve, though single readings can be large; an effect the other way counts as inactive or inconclusive.

Assay [1] deals with Cytochrome P450 3A4 (Homo sapiens) (UniProt P08684). The assay can be described thus: qHTS Assay for Inhibitors and Substrates of Cytochrome P450 3A4 (AID 884). Further: nearly all actives have a fitted effect of over 50% in size. The gist of the method:
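20 nM human CYP3A4 with 25 uM Luciferin-PPXE (at KM) in 200 mM KPO4, preincubated 10 min with compound; NADPH regeneration started a 60 min RT reaction. Luciferin detected by luminescence, normalized to 57 uM ketoconazole as full inhibition.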
For orientation: In qHTS, concentration-response curves come from the screen itself.

Assay [2] can be described thus: Confirmation and Secondary Assay for Modulators of Hemoglobin Beta Chain Splicing at IVS2 654 locus (AID 910).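 Further: HeLa cells stably carrying EGFP split by mutant beta-globin IVS2-654 intron; per-well total GFP intensity by laser scanning cytometry after 2-day treatment.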 The gist of the method:
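Readout: per-well total peak green fluorescence (488 nm ex, 500–520 nm em) from objects 5–250 µm, reflecting correct splicing of an EGFP-654 reporter. Compounds were applied for 2 days at 37 °C to overnight-plated HeLa EGFP-654 cells; controls were DMSO and 500 nM IVS2-654 PNA.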

Assay [3] addresses Tyrosyl-DNA phosphodiesterase 1 (Homo sapiens) (UniProt Q9NUW8). The assay can be described thus: Confirmation Assay for Inhibitors of Tyrosyl-DNA Phosphodiesterase (TDP1) (AID 489007). Further: potency means the concentration at half of the fitted maximal effect; nearly all actives have a fitted effect of over 40% in size. To be noted: recombinant human TDP1 enzymatic activity, dose-response. The gist of the method:
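Recombinant human Tdp1 (1 nM final), expressed in E. coli, preincubated 15 min with compound. Then 15 nM 5'-biotin/3'-phosphotyrosine-FITC DNA substrate added for 5 min at room temperature. AlphaScreen beads (10 ug/ml) added for 10 min; cleavage gives signal loss.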

Assay [4] has as its target Ubiquitin carboxyl-terminal hydrolase 1 (Homo sapiens) (UniProt O94782). Kind of assay: Inhibitors of USP1/UAF1: Pilot qHTS (AID 504865). Further: nearly all actives have a fitted effect of over 35% in size. Further: potency means the concentration at half of the fitted maximal effect. In a few lines: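 Kinetic fluorescence assay: 1nM USP1/UAF1, 15 min compound preincubation, then 150nM Ub-Rho; 480/540 nm.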
Assay [5] in a line: S16 Schwann cell viability assay (CellTiter-Glo assay) (AID 624031).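 Further: native untransfected S16 rat Schwann cells; cellular ATP luminescence as a viability measure; nearly all actives have a fitted effect of over 70% in size.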 The gist of the method:
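Cells were seeded at 500-750 per well in phenol red-free DMEM with 10% FBS and left overnight. Compounds or DMSO were pinned in, incubation ran 24 h at 37 °C/5% CO2, then CellTiter-Glo reagent was added and luminescence measured.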
(Cellular ATP, detected with luciferase, serves as a proxy for viable cell number.)

Assay [6] is described as follows: S16 Schwann cell PMP22 intronic element firefly luciferase assay (AID 624032). Further: nearly all actives have a fitted effect of over 30% in size. Further: potency means the concentration at half of the fitted maximal effect. The gist of the method:
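Luciferase reporter of PMP22 intronic-element expression in stably transfected S16 rat Schwann cells, read by ONE-Glo luminescence after 24 h compound exposure at 37 C. Activity scaled between DMSO (0%) and positive-control PTC124; concentration-effect curves quality-classified.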

A short description of assay [7]: S16 Schwann cell PMP22 intronic element beta-lactamase assay (AID 624044; calls by dose curve; further: nearly all actives have a fitted effect of over 15% in size; further: potency means the concentration at half of the fitted maximal effect). Conditions: S16 rat Schwann cells, PMP22 element beta-lactamase FRET, 24 h; ratio activity, negative = inhibition: at 38.3 µM (top of the series). In a few lines:
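Rat S16 Schwann cells with beta-Lac driven by a PMP22 intronic element, compound-treated 24 h at 37 °C. LiveBLAzer FRET B/G read: 460 nm normalized to potassium clavulanate vs DMSO; 535 nm FRET as viability; concentration-effect curves classified.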

Another assay relates to DIV17. The assay can be described thus: qHTS profiling for inhibitors of Plasmodium falciparum proliferation (AID 504749). Further: nearly all actives have a fitted effect of over 60% in size. Further: potency means the concentration at half of the fitted maximal effect. To be noted: P. falciparum in erythrocytes, SYBR Green DNA, 72 h; series mostly up to 28.7 µM. In a few lines:
(§1)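 Infected RBCs, 0.3% parasitemia/2.5% Hct final; cpd 72 h, 37 C, 5% CO2; lysis buffer with saponin/triton/SYBR Green I, o/n RT dark; FI 485/535; norm. to artemisinin (0.29 uM) and DMSO.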

The subject of another assay is W2. The assay is described as above. Conditions: P. falciparum in erythrocytes, SYBR Green DNA, 72 h; series mostly up to 28.7 µM. The gist of the method:
as §1

Cytochrome P450 3A4 (Homo sapiens), sequence (P08684 whole entry, looked up): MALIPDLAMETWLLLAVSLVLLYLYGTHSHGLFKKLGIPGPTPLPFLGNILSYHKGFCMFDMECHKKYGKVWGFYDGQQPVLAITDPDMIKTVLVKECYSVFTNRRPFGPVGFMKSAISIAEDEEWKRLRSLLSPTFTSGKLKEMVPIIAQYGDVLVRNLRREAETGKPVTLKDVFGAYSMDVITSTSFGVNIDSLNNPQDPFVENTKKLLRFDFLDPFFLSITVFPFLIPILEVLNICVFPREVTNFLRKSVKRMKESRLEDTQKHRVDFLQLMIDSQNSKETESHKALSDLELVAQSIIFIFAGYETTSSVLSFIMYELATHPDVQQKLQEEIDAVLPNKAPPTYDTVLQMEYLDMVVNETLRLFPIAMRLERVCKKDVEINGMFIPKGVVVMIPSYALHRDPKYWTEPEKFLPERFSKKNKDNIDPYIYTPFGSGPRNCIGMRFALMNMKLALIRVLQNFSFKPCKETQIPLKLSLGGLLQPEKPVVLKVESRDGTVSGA
Tyrosyl-DNA phosphodiesterase 1 (Homo sapiens), sequence (Q9NUW8 whole entry, looked up): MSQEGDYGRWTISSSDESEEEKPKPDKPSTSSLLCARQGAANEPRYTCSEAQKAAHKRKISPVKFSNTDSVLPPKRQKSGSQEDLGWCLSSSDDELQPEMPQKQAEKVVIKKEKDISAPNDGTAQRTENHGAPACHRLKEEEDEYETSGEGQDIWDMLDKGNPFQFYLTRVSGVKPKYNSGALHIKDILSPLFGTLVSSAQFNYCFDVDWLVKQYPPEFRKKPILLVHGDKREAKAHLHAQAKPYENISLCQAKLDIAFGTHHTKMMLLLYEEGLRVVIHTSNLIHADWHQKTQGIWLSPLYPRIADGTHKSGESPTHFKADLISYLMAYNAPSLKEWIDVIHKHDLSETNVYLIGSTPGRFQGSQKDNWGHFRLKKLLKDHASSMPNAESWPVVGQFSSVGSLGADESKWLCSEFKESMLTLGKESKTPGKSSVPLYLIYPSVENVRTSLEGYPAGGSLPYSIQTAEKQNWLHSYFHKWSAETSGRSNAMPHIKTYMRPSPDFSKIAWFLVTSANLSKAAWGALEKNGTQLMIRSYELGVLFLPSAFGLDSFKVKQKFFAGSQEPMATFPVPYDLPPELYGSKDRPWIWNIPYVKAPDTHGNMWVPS
Ubiquitin carboxyl-terminal hydrolase 1 (Homo sapiens), sequence (O94782 whole entry, looked up): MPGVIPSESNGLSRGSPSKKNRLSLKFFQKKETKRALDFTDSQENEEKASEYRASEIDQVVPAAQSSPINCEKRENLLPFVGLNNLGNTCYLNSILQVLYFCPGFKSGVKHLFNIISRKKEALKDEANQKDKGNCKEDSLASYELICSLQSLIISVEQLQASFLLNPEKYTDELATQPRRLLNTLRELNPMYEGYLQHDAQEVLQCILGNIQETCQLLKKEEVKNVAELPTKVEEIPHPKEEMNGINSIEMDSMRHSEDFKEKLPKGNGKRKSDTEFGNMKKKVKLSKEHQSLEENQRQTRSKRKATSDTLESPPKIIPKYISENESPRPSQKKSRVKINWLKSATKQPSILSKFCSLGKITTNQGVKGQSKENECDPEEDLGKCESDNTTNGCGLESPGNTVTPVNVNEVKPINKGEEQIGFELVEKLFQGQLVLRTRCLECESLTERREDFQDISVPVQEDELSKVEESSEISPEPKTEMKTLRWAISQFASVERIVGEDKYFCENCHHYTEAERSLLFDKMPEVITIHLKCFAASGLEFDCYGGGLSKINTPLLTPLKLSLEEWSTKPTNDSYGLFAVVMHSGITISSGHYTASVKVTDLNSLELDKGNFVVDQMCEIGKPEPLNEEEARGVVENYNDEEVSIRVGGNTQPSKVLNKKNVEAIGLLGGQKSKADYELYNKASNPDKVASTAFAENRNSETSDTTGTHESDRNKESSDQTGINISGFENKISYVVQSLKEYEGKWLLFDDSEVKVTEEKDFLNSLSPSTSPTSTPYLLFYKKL

As to `CO/N=C(/C(=O)N[C@H]1C(=O)N2C(C(=O)O)=C(COC(C)=O)CSC12)c1csc(N)n1` (stereo partly drawn), the Potency entry in assay [1] and in assay [2] was “inactive” each time. Also, the Potency in [3] was 8.91 µM (active); in [4] it was 39.8 µM (active).
Take `C[C@]12CC[C@@H]3c4ccc(O)cc4CC[C@H]3[C@@H]1C[C@H](O)C2O` (stereo partly drawn): the Potency result (in assay [4]; in assay [5]; in assay [6]; in assay [7]; with DIV17; in the assay on W2) was “inactive” in each case.
As for `O=C(COc1ccc2oc(-c3ccco3)cc(=O)c2c1)N1CCCCC1`, the Potency in assay [3] is 79.4 µM (active).
Turning to `O=C(N/N=C/c1cccc(Br)c1)c1ccc(Br)cc1`, in [3], the Potency was 50.1 µM (active).
Regarding `CNC1C(O)C(OC2C(N)CC(N)C(OC3OC(CN)=CCC3N)C2O)OCC1(C)O` (stereo not drawn), the Potency result (in assay [4]; in assay [5]; in assay [6]; in the assay with DIV17; in the assay with W2) was “inactive” throughout.
Turning to `Cc1nc(S/C(=C\c2ccc(-c3ccc(C(=O)O)c(Cl)c3)o2)C(=O)O)n[nH]1`, in assay [3], the Potency is 3.55 µM (active).
Turning to `C=CCn1c(=O)n(C2OC(CO)C(O)C2O)c2nc(N)[nH]c(=O)c21` (stereo not drawn), the Potency entry (in [4]; in [5]; in [6]; in assay [7]; in the assay with DIV17; in the assay with W2) was “inactive” each time.
`COc1ccc(-n2c(NC(=O)c3ccc(Br)o3)c(C#N)c3nc4ccccc4nc32)cc1`: the Potency in [3] is 100 µM (active).
For the compound `Cc1cn([C@H]2CC(F)[C@@H](CO)O2)c(=O)[nH]c1=O` (stereo partly drawn), the Potency result (in assay [4]; in assay [5]; in assay [6]; in [7]; in the assay with DIV17; in the assay on W2) was “inactive” throughout.
Take `O=C1[C@@H]2C[C@@H]3C[C@H]1C[C@@](O)(C3)C2`: the Potency result (in assay [4]; in assay [5]; in [7]; in the assay with DIV17; with W2) was “inactive” throughout.
With `CC1(C)SC2C(NC(=O)C(C(=O)O)c3ccccc3)C(=O)N2C1C(=O)O` (stereo not drawn), the Potency result in assay [1], in assay [2], in assay [4], in assay [5], in assay [6] and in [7] was “inactive” each time. Besides, the Potency result in the assay with DIV17 and with W2 was “inactive” throughout.
Turning to `OCC1O[C@H](O[C@H]2C(O)C(O)C(O)O[C@@H]2CO)C(O)C(O)C1O` (stereo partly drawn), the Potency entry (in [1]; in assay [2]; in assay [4]; in assay [5]; in [6]; in the assay with DIV17) was “inactive” each time. Also, the Potency entry in the assay on W2 is “inactive”.
Take `Cc1ccc(Nc2ncccc2C(=O)O)cc1C`: the Potency entry (in assay [4]; in assay [5]; in assay [6]; in assay [7]; in the assay on DIV17; with W2) was “inactive” in each case.
On to `CCN1CCN(C(=O)NC(C(=O)NC2C(=O)N3C(C(=O)O)=C(CSc4nnnn4C)CSC23)c2ccc(O)cc2)C(=O)C1=O` (stereo not drawn), for which the Potency result (in [1]; in assay [2]; in assay [4]; in assay [5]; in [6]; with DIV17) was “inactive” in each case. Also, the Potency result in the assay with W2 was “inactive”.
As for `CCCCC/C(C=O)=C/c1ccccc1`, the Potency entry (in assay [4]; in [5]; in assay [6]; in assay [7]; with DIV17; in the assay with W2) was “inactive” each time.
Take `CCN(CC)C(=O)Nc1ccc(OC[C@H](O)CNC(C)(C)C)c(C(C)=O)c1`: the Potency entry (in assay [4]; in assay [5]; in [6]; in assay [7]; in the assay with DIV17; in the assay on W2) was “inactive” each time.
Consider `C/C1=C2/[N-]C(C(CC(N)=O)[C@@]2(C)CCC(=O)NCC(C)OP(=O)([O-])O[C@H]2[C@@H](O)[C@@H](n3cnc4cc(C)c(C)cc43)O[C@@H]2CO)[C@]2(C)N=C(/C(C)=C3N=C(/C=C4N=C1C(CCC(N)=O)C\4(C)C)[C@@H](CCC(N)=O)[C@]\3(C)CC(N)=O)[C@@H](CCC(N)=O)[C@]2(C)CC(N)=O.CC(=O)O.[Co]` (stereo partly drawn), for which the results for the Potency (in [4]; in assay [6]; in the assay on W2) were 56.2 µM (active), 2.56 µM (active) and 0.601 µM (active), respectively. In addition, the Potency entry (in assay [5]; with DIV17) was “inactive” throughout.
In the case of `CCCCCCCCCCCC(=O)OCC(O)C1OCC(O)C1O` (stereo not drawn), the Potency entry (in assay [5]; in assay [6]; in the assay with DIV17; in the assay with W2) was “inactive” in each case.
With `CCCC[C@H](O)c1ccccc1`, the Potency entry (in [4]; in [5]; in assay [6]; in [7]; in the assay on DIV17; in the assay with W2) was “inactive” throughout.
Regarding `CCC(C(=O)O)C1OC(C(C)C(O)C(C)C(=O)C(CC)C2OC3(C=CC(O)C4(CCC(C)(C5CCC(O)(CC)C(C)O5)O4)O3)C(C)CC2C)C(C)CC1C` (stereo not drawn), the Potency entry in assay [4] was “inactive”. Moreover, the Potency is 0.102 µM (active) in assay [6], 6.3 µM (active) in assay [7] and 0.0757 µM (active) in the assay on DIV17.
As to `O=C1C(I)=CC(=C(c2cc(I)c(O)c(I)c2)c2ccccc2C(=O)O)C=C1I`, the Potency result (in assay [5]; in assay [7]; with DIV17; in the assay with W2) was “inactive” throughout.
Take `CC(=O)NC1[C@H]([C@H](O)[C@H](O)CO)OC(C(=O)O)=C[C@H]1N=C(N)N` (stereo partly drawn): the Potency entry (in [4]; in assay [5]; in [7]; in the assay with DIV17; with W2) was “inactive” each time.
As for `OCCN1CC(O)C(O)C(O)C1CO` (stereo not drawn), the Potency entry (in assay [1]; in assay [2]; in [4]; in assay [5]; in [7]; with DIV17) was “inactive” each time. Besides, the Potency result in the assay on W2 was “inactive”.
In the case of `OC[C@@H]1O[C@](CO)(O[C@H]2O[C@H](CO)[C@@H](O)[C@H](O)[C@H]2O)[C@H](O)[C@H]1O`, the Potency entry (in assay [4]; in [5]; in [7]; with DIV17; in the assay on W2) was “inactive” throughout.
For `CC(=O)NC1[C@H](O)C[C@@](O)(C(=O)O)O[C@H]1[C@H](O)[C@H](O)CO` (stereo partly drawn), the Potency result (in [4]; in assay [5]; in [6]; in [7]; in the assay with DIV17; in the assay with W2) was “inactive” throughout.
Regarding `O=[N+]([O-])O[C@H]1CO[C@H]2[C@@H]1OC[C@H]2O`, the Potency result (in assay [4]; in assay [5]; in assay [6]; in assay [7]; in the assay with DIV17; in the assay on W2) was “inactive” throughout.
